Data published in PubChem BioAssay AID2113 (National Center for Advancing Translational Sciences (NCATS), 2009).
Records with an inconclusive call do not appear. Calls of active or inactive are those of the source. Calls follow the shape of the dose curve; as a rule, active = well fitted curve in either direction with a large enough effect; inconclusive = small, poorly fitted or top-dose-only effect; inactive = no such curve, though single readings can be large or run the other way.

target: Lysosomal alpha-glucosidase (Homo sapiens) (UniProt P10253); experiment: Confirmation of Inhibitors and Activators of Human alpha-Glucosidase From Spleen Homogenate; settings: alpha-glucosidase enzyme activity; series mostly up to 60.5 µM; activity change, both directions: at the top concentration;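 as to Potency: fluorescence of 4-methylumbelliferone released from a fluorogenic glucopyranoside substrate at pH 5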; as to activity change, both directions: 0% is about no effect
In short: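 Fluorogenic assay using human spleen homogenate (1 ug) as enzyme source with 1 mM 4-methylumbelliferyl-alpha-D-glucopyranoside, pH 5.0 citrate buffer, 40 min at 37 C. 4-MU read (Ex 365/Em 440) after NaOH/glycine stop; AC50 from Hill fits.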
Potency is read from the fitted curve at half-maximal effect.

Activity change, both directions, inactive:
CC1(C)CC(=O)c2cc(C(=O)NC3CCSC3=O)c(=O)n(-c3ccccc3)c2C1 (stereo not drawn) 0.378% [at 31.5 µM], O=C(O)C[C@@H]1C(=O)O[C@@H]2C(COC(=O)c3cc(O)c(O)c(O)c3)O[C@@H](OC(=O)c3cc(O)c(O)c(O)c3)[C@@H](OC(=O)c3cc(O)c(O)c4c3[C@H]1[C@H](O)C(=O)O4)[C@H]2OC(=O)c1cc(O)c(O)c(O)c1 (stereo partly drawn) 15.7% [at 31.5 µM], COc1ccc(/C=C/c2nnc(NC(=O)CSc3ccc(C)cc3)s2)cc1 13%, CSc1ccccc1NC(=O)CN(C)CC(=O)NCc1ccccc1 4.33% [at 31.5 µM], CCNc1sc(C(=O)c2cccs2)c(N)c1-c1nc2ccccc2s1 4.26%, O=C(c1ccccc1)N1CCN(C(=O)c2ccccc2)CC1 0.493%, N#C/C(=C\c1cc(O)c(O)c(O)c1)C(N)=O -2.14% [at 31.5 µM], O=c1[nH]cc(C#Cc2ccccc2)c2ncncc12 -10.9%, CC(=O)c1ccc(N2CCN(S(=O)(=O)c3ccc4c(c3)C(=O)OC4)CC2)cc1 -1.65%, O=c1oc2ccc(Cl)cc2cc1-c1nc2c(s1)CCCC2 15.9%, CC(=O)c1cccc(S(=O)(=O)N2CCOCC2)c1 -0.557%, CCNc1ccc(C2(O)C(=O)c3ccccc3C2=O)cc1 -0.766%, Cc1noc(C)c1S(=O)(=O)N(CC(=O)N1CCc2ccccc21)c1ccc(C(C)C)cc1 2.08%, O=C1CC(c2ccccc2)Cc2nc(NCc3ccco3)ncc21 (stereo not drawn) -2.02%, CC1OC(OC2C(CO)OC(OC3C(CO)OC(O)C(O)C3O)C(O)C2O)C(O)C(O)C1NC1C=C(CO)C(O)C(O)C1O (stereo not drawn) -74.5%, Cn1c2c(c(=O)n(C)c1=O)CN(CCCN1CCOCC1)CN2 6.03% [at 31.5 µM], CC(C)Cn1c(SCC(=O)N2CCCCC2)nc2ccccc2c1=O -2.36% [at 31.5 µM], CC(=O)c1ccc(N2CCN(S(=O)(=O)c3ccc4c(c3)CCC(=O)N4)CC2)cc1 2.9%, CCCN1CNc2c(c(=O)[nH]c(=S)n2CCc2ccccn2)C1 -10.2%

Potency, active:
N#Cc1ccc(N2CCN(S(=O)(=O)c3ccc4c(c3)CC(=O)N4)CC2)cc1 1.16 µM [inhibitor], O=C1Cc2cc(S(=O)(=O)N3CCN(c4cccc(C(F)(F)F)c4)CC3)ccc2N1 18.8 µM [inhibitor], CCCN1CNc2c(c(=O)[nH]c(=S)n2CCc2cccc(C)c2C)C1 12.6 µM

Potency, inactive:
Cc1ccc(S(=O)(=O)N2CCN(C(=O)N(c3ccccc3)c3ccccc3)CC2)cc1
